CYP2C9 act – activators of human CYP2C9 | P11712 | recombinant CYP2C9, luciferin-H conversion, luminescence; hits give high values; factor 1 = untreated enzyme, 0 = blocked | activation factor at 5 µM | 96,000 compounds, 1.4% hits;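 active means activation factor of 2 or more for CYP2C9 at a 5 µM dose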;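 further: 0 = sulfaphenazole-blocked wells and 1 = vehicle-only wells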
CYP2C19 act – increases human CYP2C19 enzyme activity; P33261; recombinant CYP2C19, luciferin-H EGE luminescence; hits give high values; 0 = fully inhibited enzyme, 1 = untreated enzyme; activation factor at 5 µM; 96,000 tested, under 10 active; AID 1025;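 active means activation factor of at least 2 at 5 µM in the primary screen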;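 further: 0 = wells with 2.5 mM tranylcypromine and 1 = vehicle-only wells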
Target sequence (P33261 whole entry, looked up): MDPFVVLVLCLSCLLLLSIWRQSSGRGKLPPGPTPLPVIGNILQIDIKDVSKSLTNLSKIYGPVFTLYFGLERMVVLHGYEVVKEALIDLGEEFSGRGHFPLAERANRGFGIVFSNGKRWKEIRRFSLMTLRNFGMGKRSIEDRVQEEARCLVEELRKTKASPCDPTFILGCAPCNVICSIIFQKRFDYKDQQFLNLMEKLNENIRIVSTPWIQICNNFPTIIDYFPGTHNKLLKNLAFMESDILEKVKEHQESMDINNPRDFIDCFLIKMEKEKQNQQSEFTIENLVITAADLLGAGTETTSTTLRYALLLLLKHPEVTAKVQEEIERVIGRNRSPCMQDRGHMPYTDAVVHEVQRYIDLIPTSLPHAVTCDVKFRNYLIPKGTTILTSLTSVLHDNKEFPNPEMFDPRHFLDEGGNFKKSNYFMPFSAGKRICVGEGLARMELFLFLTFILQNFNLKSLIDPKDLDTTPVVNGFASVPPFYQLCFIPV
CYP2C19 inhib – inhibitors of human CYP2C19; P33261; 96,000 compounds, 21% hits; AID 778; inhibition, % at 5 µM; CYP2C19 Supersomes, luciferin-H EGE luminescence, 30 min;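 active means CYP2C19 inhibition above a set limit at 5 µM in the primary screen, cut at about 50% in these data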;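 further: plate controls were negative control wells for no effect and 2.5 mM tranylcypromine positive control for full effect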
CYP2C9 inhib – inhibitors of human CYP2C9; P11712; CYP2C9 Supersomes, luciferin-H conversion, luminescence; inhibition, % at 5 µM; 96,000 compounds, 20% hits; AID 777;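 active means blocking of liver enzyme CYP2C9 beyond about 50% at 5 µM, limit read from the data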
Cav3 T inh – human Cav3.2 channel inhibition, primary screen. O95180. Cav3.2-expressing cells, Fluo-4 calcium fluorescence FDSS; hits give low values. B-score at 10 µM. 100,000 compounds, 4% hits;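 active means single-dose well whose peak fluorescence ratio is a statistical outlier from its plate by either plate-standardised score or position-corrected B-score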
* = called active by the depositor; · = no result shown. Only some compounds are listed: those with a hit (about 27% of all), similar ones and a draw of the others.

SMILES | CYP2C9 act | CYP2C19 act | CYP2C19 inhib | CYP2C9 inhib | Cav3 T inh
CC(C)CCn1c(Br)nc2c1c(=O)n(CC(N)=O)c(=O)n2C | 1 | 0.9 | 9 | 1 | 1
Cc1ccc(NC(=O)/C=C/c2cccs2)c([N+](=O)[O-])c1 | 1.1 | 1.2 | -16 | -8 | -0.024
CSc1cccc(NC(=O)C(C)Sc2ccc(C)cc2)c1 (stereo not given) | 0.3 | 0.3 | 70* | 67* | ·
O=C(NC1CCCCC1)C(c1cccs1)N(C(=O)c1ccco1)c1ccc2c(c1)OCCO2 (stereo not given) | · | · | · | · | -1.6
CCCCNc1c2c(nc3c(-c4ccccc4)c(C)nn13)CCC2 | 0.8 | 1 | 1 | 22 | 0.071
Cn1c(NCc2ccco2)nc2c1c(=O)n(Cc1ccc(Cl)c(Cl)c1)c(=O)n2C | 0.3 | 0.4 | 60* | 69* | ·
COc1ccc(NC(=O)CSc2nnc(-c3ccccn3)n2-c2ccccc2)cc1OC | 1.1 | 1.1 | -8 | -14 | 0.00087
CC(=O)c1cccc(NC(=O)CN2C(=O)COc3ccc(Cl)cc32)c1 | 0.4 | 0.6 | 38 | 62* | -0.86
c1ccc(CSc2nnc(-c3ccncc3)o2)cc1 | 0.1 | 0 | 97* | 93* | 0.36
C=CCN1CC2CC3(COc4cc(C)cc(C)c4)C=CC2(O3)C1=O (stereo not given) | 0.5 | 0.4 | 65* | 45 | -1.1
COc1ccc(NS(=O)(=O)c2ccc(NC(=S)NC(=O)C(C)C)cc2)cc1 | 0.4 | 0.2 | 79* | 64* | ·
CC(Sc1nc(N(C)C)nc(N2CCOCC2)n1)C(=O)Nc1ccccc1 (stereo not given) | 0.1 | 0.1 | 93* | 92* | -0.15
O=C(Cc1ccc(Nc2nc3ccc(Br)cc3[nH]2)cc1)NCCc1cccs1 | 0.1 | 0.3 | 67* | 94* | -3.2*
Cn1c(=O)c2c(ncn2CC(O)CNc2ccc(Br)cc2)n(C)c1=O (stereo not given) | 0.5 | 0.3 | 75* | 46 | 0.58
COc1nc(N2CCOCC2)nc(-n2cccc2)n1 | 0.9 | 1 | -2 | 11 | 0.0021
Cc1nc2sc(C(c3ccc(Cl)cc3)N3CC(C)OC(C)C3)c(O)n2n1 (stereo not given) | 1 | 0.8 | 20 | -4 | 0.14
Nc1nnc(SCc2ccc(F)cc2)n1-c1ccccc1 | · | · | · | · | 0.0089
CCOC(=O)c1oc2cccc(OCC(O)CNC(C)C)c2c1C (stereo not given) | 0.6 | 0.3 | 70* | 37 | ·
C=CCOC(=O)C(C#N)c1nc2ccccc2nc1N1CCCC1 (stereo not given) | 0.7 | 0.7 | 29 | 34 | -2.1
Cc1ccc(-c2nc(C3CCCN(S(=O)(=O)c4ccc(C)cc4)C3)no2)cc1 (stereo not given) | 0.4 | 0.4 | 58* | 57* | ·
CCOC(=O)c1cccc(NC(=O)C2CCN(S(=O)(=O)c3cnc[nH]3)CC2)c1 | 0 | 0 | 99* | 100* | 0.72
Cc1ccc(S(=O)(=O)NC(=O)c2cccn2C)cc1 | 0.9 | 1.1 | -13 | 6 | 0.51
CC(C)C(OC(=O)C1CCCO1)C(=O)NC1CCCC1 (stereo not given) | 1.1 | 1.1 | -7 | -10 | -0.23
O=C(Cn1c(=O)n(Cc2ccc3c(c2)OCO3)c(=O)c2ccccc21)N1CCCc2ccccc21 | · | · | · | · | -7.1*
COc1ccccc1N(CC(=O)Nc1ccc(S(=O)(=O)N2CCCCC2)cc1)S(C)(=O)=O | · | · | · | · | -2.8
SMILES | CYP2C9 act | CYP2C19 act | CYP2C19 inhib | CYP2C9 inhib | Cav3 T inh
CCOc1ccc(-c2nnn(CC(=O)NCCc3c[nH]c4ccccc34)n2)cc1 | 1 | 0.9 | 5 | 1 | -1.2
O=S(Cc1ccc(Cl)cc1)CC(O)COCc1ccc(Cl)cc1 (stereo not given) | 0.9 | 0.9 | 7 | 9 | -0.81
Cc1ccc(S(=O)(=O)N2CCOCC2)cc1C(=O)NCCCn1ccnc1 | 0.2 | 0.3 | 65* | 76* | ·
CCS(=O)(=O)c1ccc(-c2csc(-c3ccccc3)n2)c(Cl)c1Cl | 0.9 | 0.8 | 16 | 14 | 0.1
CC(C)COc1ccc2[nH]c3c(c2c1)CCCC3=O | 1 | 0.9 | 12 | -1 | 0.47
CCn1nnnc1SCC(=O)Nc1cccc(NC(C)=O)c1 | 1.1 | 1.1 | -6 | -7 | 0.48
COc1ccccc1C1C(C(=O)c2cc3ccccc3o2)=C(O)C(=O)N1CCN1CCOCC1 (stereo not given) | 1.2 | 1.2 | -16 | -20 | 0.05
O=C(c1ccco1)N1CCN(c2nc3ccsc3c(=O)s2)CC1 | 0.4 | 0.6 | 44 | 64* | 0.25
CCNC(=O)N(C(=O)NCC)n1c(C)nnc1C | 1.1 | 1.1 | -9 | -9 | 0.53
CCn1c(SCC(=O)Nc2ccc(C(=O)OC)cc2)nnc1-c1cccs1 | 0.6 | 0.5 | 51* | 38 | 0.025
CCC(C)n1c(-c2cccs2)nc2nc3ccccc3nc21 (stereo not given) | 0.4 | 0.8 | 18 | 60* | -3.8
O=C(c1cncc(Br)c1)N1CCc2ccccc2C1 | 0.6 | 0.1 | 86* | 41 | -0.27
CC(=O)Nc1ccc(S(=O)(=O)N2CCN(c3cc(C)nc4ccccc34)CC2)cc1 | 0.3 | 0.6 | 45 | 66* | -0.091
N#Cc1ccc2ccn(CC(=O)NC3CCCCC3)c2c1 | 0.9 | 0.8 | 23 | 12 | 0.26
CN(CC(=O)Nc1ccc(C#N)cc1)Cc1ccc(Cl)c(Cl)c1 | 0.5 | 0.6 | 39 | 45 | -6.6*
Cc1[nH]n(-c2ccccc2)c(=O)c1-c1cccc(Cl)c1 | 0.3 | 0.8 | 20 | 71* | -0.073
O=C(CCOc1ccccc1)Nc1ccc(S(=O)(=O)N2CCCC2)cc1 | 0.1 | 0.5 | 50* | 86* | -2.5
Cc1cc(NC(=O)C(C)Oc2ccc(Cl)cc2Cl)n(-c2ccccc2)n1 (stereo not given) | 0.4 | 0.3 | 75* | 63* | -3.5*
COc1ccccc1N1CCN(C(=O)C2C3C=CC4(CN(Cc5ccccc5Cl)C(=O)C24)O3)CC1 (stereo not given) | 1.1 | 1 | -5 | -11 | -0.69
Cc1ccc(CSc2nnc(-c3ccco3)o2)cc1 | 0.4 | 0.5 | 48 | 63* | -0.86
Cc1ccc(C(=O)NC2CCSC2=O)cc1 (stereo not given) | 1.3 | 1.2 | -20 | -28 | 1.6
NC(=O)CN(c1ccccc1)C1SC(=O)N(Cc2ccccc2)C1=O (stereo not given) | 0.9 | 0.5 | 52* | 14 | -1.1
COc1ccccc1CNCc1ccc(OC)c(OC)c1OC | · | · | · | · | 0.21
CCCC(=O)NCCc1ccc(F)cc1 | 0.9 | 0.7 | 30 | 9 | -0.1
Cc1cccc(SCc2noc(C(=O)NC(C)C)c2C(=O)O)c1 | 0.4 | 0.9 | 13 | 55* | -0.027
SMILES | CYP2C9 act | CYP2C19 act | CYP2C19 inhib | CYP2C9 inhib | Cav3 T inh
Fc1ccccc1N1CCN(C(c2cccs2)c2nnnn2CCc2ccccc2)CC1 (stereo not given) | 0.4 | 0.3 | 70* | 57* | -3.5
COc1cc2c(cc1OC)C(C(=O)NCC1COc3ccccc3O1)C(c1cccnc1)N(C)C2=O (stereo not given) | 1 | 0.8 | 17 | -3 | 0.14
O=S(=O)(Nc1cccc2cn[nH]c12)c1ccc(F)cc1 | 0.7 | 0.2 | 82* | 28 | -0.54
COC(=O)c1cccc(NS(=O)(=O)c2ccc(OC)cc2)c1C | · | · | · | · | -1.5
CC1C(=O)C(C)C(c2ccc3c(c2)OCO3)NC1c1ccc2c(c1)OCO2 (stereo not given) | 0.3 | 0 | 97* | 72* | -2.3
CC1CCCCN1C(=O)Cn1c(=O)n(C2CCCCC2)c(=O)c2ccccc21 (stereo not given) | 0.7 | 0.9 | 5 | 30 | 0.82
COC(=O)c1ccc(OC)c(CSc2nnc(COc3ccccc3)o2)c1 | 0.6 | 0.6 | 38 | 38 | -4

Compound activity from PubChem.
